The list is not random: actives were taken first. Their share in the collection is about 7.9%.
Lassa entry inh = blocks Lassa virus binding to or entry into cells; Lassa virus pseudotype entry inhibition, cell reporter; Potency, µM (titrated, usually from 37.9 µM), for the others: at the top dose activity change, negative = inhibition, most hits filed as inhibitors; 300,000 compounds, 1.2% hits; AID 540256; calls by dose curve; tested in HEK293 cells; also: potency is read from the fitted curve at half-maximal effect; nearly all actives have a fitted effect of over 50% in size
FMDV inh = blocks foot and mouth disease virus; FMDV antiviral cell-based qHTS; 410,000 compounds, 1.2% hits; AID 1159524; Potency, µM (top dose mostly 57.9 µM), for inactives: at the top dose activity change, negative = inhibition, usual class: inhibitors; calls by dose curve; tested in HEK293T cells; also: read-out not given here; potency is read from the fitted curve at half-maximal effect; nearly all actives have a fitted effect of over 45% in size
MARV entry inh = Marburg virus entry inhibition | Marburg virus pseudotyped entry inhibition, cell reporter | Potency, µM (top dose mostly 37.8 µM), for inactives: top-dose activity change, negative = inhibition, usual class: inhibitors | 300,000 compounds, 1.8% hits; calls by dose curve; tested in HEK293 cells; also: potency is read from the fitted curve at half-maximal effect
HCV inhibitor = inhibitors of hepatitis C virus infection; Huh7.5.1 HCVcc-Cre infection, luciferase reporter, 44 h; Potency, µM (highest dose often 41.8 µM), for the others: at the top dose activity change, negative = inhibition, usual class: inhibitors; 340,000 compounds, 3.4% hits; active = well fitted inhibition curve with a large enough effect; inconclusive = small, poorly fitted or top-dose-only effect, or another doubt; inactive = no such curve, though single readings can be large or run the other way; also: potency is read from the fitted curve at half-maximal effect
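A cell-based infection assay in which seeded cells (1,000 per well) receive test compound after 4 h, are inoculated with HCVcc-Cre at approximately 0.5 moi, and are incubated 44 h before luminescence detection.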
HCMV inh = human cytomegalovirus inhibition; HFF cells, HCMV-luciferase reporter, 72 h; hits give low values; activity change, negative = inhibition, % at 57.5 µM; 410,000 compounds, 4.5% hits; AID 1259415; in the data active = activity change below about -60%; inconclusive = no clear call, values can overlap the other calls; inactive = above about -39%
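Compounds were evaluated in HFFs infected with an HCMV luciferase reporter virus (MOI 1 PFU/cell). Luciferase in lysates collected 72 h post infection served as the replication measure.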
* hit, by the source's call; ? = inconclusive; . = not tested or not shown; [ ] = another dose, or the depositor's remark. % is scaled to controls: 0 for no effect and ±100 for the full control effect.

SMILES | Lassa entry inh | FMDV inh | MARV entry inh | HCV inhibitor | HCMV inh
O=C(Oc1c(CN2CCOCC2)cc(Cl)c2cccnc12)c1ccc(F)cc1 | ? | -21.1% | 10.3µM* | 10µM* | -96.5*
CC(C)C(=O)NC(=O)[C@@H]1CCCN1C(=O)C=Cc1ccccc1 | . | . | 1.4%[14.2 µM] | . | .
CCCN(c1ccccc1F)S(=O)(=O)c1cc(-c2cc(C)no2)ccc1C | ? | -25.5% | . | . | -14.2
O=C(Nc1ccc2c(c1)OCCO2)C1CCN(S(=O)(=O)c2cccc3nsnc23)CC1 | -3.3% | -25.1% | -1.6% | 12.9% | -2.3
COc1cc2c(cc1NC(=O)/C=C/c1ccccc1)oc1ccccc12 | ? | . | ? | 7.08µM* | -64.2*
CCCN(CCC)CCNC(=O)C1CCN(Cc2nc(-c3ccc(Cl)cc3)oc2C)CC1 | ? | -4.8% | 10.3µM* | 0.794µM* | -8.9
COc1cccc(CNC(=O)[C@@H](C)N2C(=O)N3CCc4c([nH]c5ccc(OC)cc45)C3(C)C2=O)c1 (some centres not stated) | . | ? | . | 8.91µM* | -32.1
COc1cc(OC)c(OC)cc1CCC(C)NCCC(c1ccccc1)c1ccccc1 (configuration not stated) | . | -13.5% | . | 7.94µM* | -60.1*
Cc1cc2[nH]c3c4ccccc4nc(C)c3c2cc1C | . | -13.2% | . | 12.6µM* | -101.0*
Clc1nnc(N2CCCCC2)c2ccccc12 | 2.4%[46.1 µM] | -25.9% | 3.9%[46.1 µM] | -0.1% | -91.4*
COc1cccc(C(=O)c2c(-c3ccccc3)ncc3cc(OC)c(OC)cc23)c1 | . | -2.7% | 3.3% | ? | -11.5
CN(c1ccccc1)S(=O)(=O)c1cccc(NC(=O)COc2ccccc2)c1 | . | -8.2% | . | 10µM* | -9.2
COc1ccc(CC(=O)Nc2cccc(SC)c2)cc1OC | ? | ? | ? | 3.98µM* | -66.2*
Cc1ccc2nc(SC(C)C(=O)NC3CCCC3)[nH]c2c1 (configuration not stated) | 0.0%[46.1 µM] | -12.8% | ? | -17.7% | -33.6
O=C(Nc1nc2c(F)cc(F)cc2s1)c1ccc(S(=O)(=O)N2CCc3ccccc32)cc1 | ? | -26.6% | . | . | -99.0*
Cc1ccccc1-n1ncc2c([N+](=O)[O-])cc([N+](=O)[O-])cc21 | ? | -18.2% | -33.6% | 7.94µM* | -10.9
Cc1ccccc1NC(=O)c1cccc(C(=O)Nc2ccccc2C)n1 | 3.3%[46.1 µM] | -17.5% | -10.4%[46.1 µM] | 2.3% | ?
Cc1c2oc3c(C)ccc(C(=O)NC4C(=O)NC(C(C)C)C(=O)N5CCCC5C(=O)N(C)CC(=O)N(C)C(C(C)C)C(=O)OC4C)c3nc-2c(C(=O)NC2C(=O)NC(C(C)C)C(=O)N3CCCC3C(=O)N(C)CC(=O)N(C)C(C(C)C)C(=O)OC2C)c(N)c1=O (configuration not stated) | . | -5.5%[27 µM] | . | . | .
COc1ccc(-c2nc3ccccc3n2Cc2ccccc2)cc1 | -13.6%[46.1 µM] | -24.6% | 3.4%[46.1 µM] | -7.9% | -2.5
COc1cc(/C=C(/NC(=O)c2ccccc2)C(=O)Nc2ccccc2)c([N+](=O)[O-])cc1OC | 8.2% | -15.4% | 2.6% | ? | 29.4
COc1ccc(NC(=O)CN2C(=O)NC(C)(c3ccccc3)C2=O)c(OC)c1 (configuration not stated) | ? | 0.2% | 3.9%[46.1 µM] | -29.0% | 20.0
C/C(=N/NC(=O)c1cc(C2CC2)[nH]n1)c1cccs1 | 2.59µM* | -73.6% | 10.3µM* | -10.6% | -34.5
Cc1ccc(CNC(=O)CC2(CC3=NS(=O)(=O)c4ccccc4N3)CCCC2)cc1 | . | 2.0% | . | 11.2µM* | -7.9
COc1ccccc1NC(=S)N=Nc1c(O)[nH]c2ccc(Br)cc12 | . | -21.9% | . | ? | -66.5*
COc1ccc(OCC(=O)Nc2ccc(S(=O)(=O)N3CCOCC3)cc2)cc1 | -12.2% | -11.2% | ? | -9.9% | 5.2
SMILES | Lassa entry inh | FMDV inh | MARV entry inh | HCV inhibitor | HCMV inh
Cc1cccc(N2CC(O)(c3cccs3)[N+]3=C2CCCC3)c1C (configuration not stated) | -0.7% | -21.4% | ? | -4.6% | ?
Cc1nn(-c2ccccc2)c(C)c1NC(=O)COc1ccc(Br)cc1Cl | ? | 22.4µM* | -57.5% | ? | ?
COc1ccc(NC(=O)c2ccccn2)cc1OC | -4.0% | 65.4% | 7.6% | -10.4% | 12.2
Cc1cccc(C(=O)NC(=S)Nc2ccccc2C(=O)O)c1 | 12.3% | -8.8% | -0.9% | 15.3% | 31.1
CCCCOc1cccc(C(=O)Nc2cccc(-c3nc4ncccc4o3)c2C)c1 | -17.1%[46.1 µM] | ? | . | . | ?
O=C(CN1CCOCC1)Nc1ccccc1Sc1ccccc1 | 16.7%[46.1 µM] | 0.3% | 16.1%[46.1 µM] | -11.5% | -13.6
COc1ccc(-c2sc3cc(OC)c(OC)cc3c2-c2ccc(O)cc2)cc1 | . | -34.7% | . | 28.2µM* | 3.8
COc1cc(OC)cc(C(=O)Nc2ccc3c(c2)CCCN3C(=O)c2cccs2)c1 | ? | ? | . | 14.1µM* | -77.5*
COc1ccc(CCNC(=O)CCSc2nc(-c3ccco3)cc(C(F)(F)F)n2)cc1 | -26.4% | -8.6% | -6.5% | ? | ?
Cc1cccc(NC(=S)NC2CC3CCCC(C2)N3Cc2cccs2)c1 (configuration not stated) | ? | . | 1.64µM* | ? | -30.4
O=C(NCc1ccccc1)C1=C[C@H](C2CCCCC2)C[C@H](OCCCCO)O1 | . | 19.4% | . | -4.0% | 4.4
COc1ccc(CN2CCN(S(=O)(=O)c3ccc(NC(C)=O)cc3)CC2)cc1OC | ? | . | 0.2% | -23.3% | ?
COc1cc(OC)cc(-c2nnc(NC(=O)c3ccc4c(c3)OCCO4)o2)c1 | . | -15.5% | . | 2.1% | -61.0*
CNC(=S)Nc1cc2oc3ccccc3c2cc1OC | 9.5%[46.1 µM] | 23.9% | 11.4%[46.1 µM] | 11.2µM* | -12.5
O=C(CC1CCCC1)Nc1ccc(Cl)c(S(=O)(=O)N2CCOCC2)c1 | 2.82µM* | 31.6µM* | ? | 11.2µM* | ?
COc1cccc(/C=N/NC(=O)c2cc3c(OC)cccc3[nH]2)c1OC | -9.9% | ? | -1.4% | ? | -32.9
Cc1nc(N/N=C/c2cccc([N+](=O)[O-])c2)cc(N2CCCCC2)n1 | . | 0.0% | . | . | 34.4
C[C@@]12C(=O)OC(=O)[C@]1(C)C1CCC2O1 | . | ? | . | 0.501µM* | -98.5*
Fc1ccc(COc2ccc(Br)cc2CNCC2CCCO2)cc1 (configuration not stated) | ? | -21.6% | 3.98µM* | -12.0% | ?
CC(CCc1ccc(O)cc1)N1CCOc2c(O)cc(-c3nc4ccccc4s3)cc2C1 (configuration not stated) | . | -8.2% | . | . | .
Cc1cc(C)cc(OCc2cc(=O)n3c4c(sc3n2)CCCC4)c1 | 2.3%[46.1 µM] | -13.0% | 0.3%[46.1 µM] | . | -2.0
COc1ccc(C(=O)O/N=C(\N)c2ccc(OC)c(OC)c2)cc1 | . | 15.7% | . | 3.6% | 69.0
COc1ccc(C(CNC(=O)c2oc3ccc(F)cc3c2C)N2CCCCC2)cc1 (configuration not stated) | . | ? | . | 11.2µM* | -19.9
COc1ccccc1N(C(=O)c1snc(C(N)=O)c1N)C(C(=O)NC1CCCC1)c1ccc2ncccc2c1 (configuration not stated) | ? | 18.2% | ? | 0.0% | -87.6*

High-throughput results as filed in PubChem.
